Our source for the Potency values is PubChem BioAssay AID686971 (National Center for Advancing Translational Sciences (NCATS), 2013).

Molecules are shown by their SMILES. In all, about 360,000 compounds went through this assay and about 7,500 (2.1%) were called active. A call without a number means that no potency is given here. Another 8% or so got no clear call; they are omitted. This is one part of a sample in which actives are shown more often than they occur. Calls follow the shape of the dose curve; as a rule, active = well fitted cell-killing curve with a large enough effect; inconclusive = small, poorly fitted or top-dose-only effect, or effect the other way, or another doubt; inactive = no such curve, though single readings can be large or run the other way.
Potency is read from the fitted curve at half-maximal effect.

The nature of the assay: qHTS for induction of synthetic lethality in tumor cells producing 2HG: qHTS for the HT-1080-IDH1KD cell line. The note with it: HT-1080 IDH1 knockdown viability, ATP luminescence, 48 h; series mostly up to 46.1 µM. The procedure, abridged: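 In this qHTS, HT-1080 cells depleted of IDH1 are exposed for 48 h at 37 °C to compound titrations. Toxicity is scored from CellTiter-Glo luminescence, with DMSO as full viability and medium alone as none.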
Background: In qHTS, concentration-response curves come from the screen itself.
Consider `O=c1[nH]c(N2CCN(Cc3ccc4c(c3)OCO4)CC2)nc2c1CCCC2`, for which the Potency entry is “inactive”.

For the compound `CCOC(=O)c1cc(NC(=O)c2cccnc2)ccn1`, the Potency result was “inactive”. Under `CCOCCCn1c(NN)nc2ccccc2c1=O` stands “inactive”.

On to `O=C(Nc1ccc(C(=O)N2CCOCC2)cc1)Nc1cccc(C(F)(F)F)c1`, for which the Potency entry is “inactive”.

`COc1ccc(C(C#N)=C2C=CC(=NO)c3ccccc32)cc1`: the Potency was 0.517 µM (active). In the case of `COc1ccc(C(=O)N2CCCCC2c2cc(C(=O)Nc3ccccc3)no2)cc1` (configuration not stated), the Potency entry is “inactive”. Consider `CCc1nc2ccc(C(=O)N3CCC(O)(Cc4ccccc4)CC3)cn2c1N(C)C(=O)Cc1ccccc1`, for which the Potency entry is “inactive”.

`COc1ccc(C(=O)N[C@H](C(=O)NCc2ccccc2)C(C)C)cc1`: the Potency entry is “inactive”.

As for `CCCCCc1c(C)nc(N2CCN(Cc3ccc4c(c3)OCO4)CC2)[nH]c1=O`, the Potency result was “inactive”. Take `CCc1nc(C)cn1S(=O)(=O)c1cc(OC)c(C)cc1C`: the Potency result is “inactive”. For the compound `COc1ccc(Nc2cc(C)nc(-n3nc(C)cc3C)n2)cc1`, the Potency is 0.794 µM (active). With `O=C(CCl)N(Cc1cccc([N+](=O)[O-])c1)c1cccc(Cl)c1`, the Potency is 4.61 µM (active). Take `COc1ccc(-n2cc(CN(C)Cc3n[nH]c(=O)[nH]3)c(-c3cccc(F)c3)n2)cc1`: the Potency entry was “inactive”. Take `O=C1c2cccc3c([N+](=O)[O-])ccc(c23)C(=O)N1CC1CCCO1` (configuration not stated): the Potency was 18.4 µM (active). On to `CCOc1ccc(C(CC(=O)O)NC(=O)Cc2ccccc2)cc1OC` (configuration not stated), for which the Potency result is “inactive”.

As to `Nc1nc2c(ncn2[C@@H]2O[C@H](CNS(=O)(=O)N3CCc4ccccc4C3)[C@@H](O)[C@H]2O)c(=O)[nH]1`, the Potency result is “inactive”. For the compound `O=C1[C@@H](c2ccccc2)[C@@H](c2ccccc2)N1c1cccnc1`, the Potency was 16.4 µM (active). For `COc1ccc(S(=O)(=O)N2CCC(C(=O)NCc3ccco3)CC2)cc1C`, the Potency entry was “inactive”.

On to `Cc1nc(-c2ccc(Cl)cc2)sc1C(=O)NN`, for which the Potency was 10.3 µM (active). Under `O=C(NCCC1CCCCN1S(=O)(=O)c1ccc(F)cc1)C(=O)NC1CC1` (configuration not stated) stands “inactive”; under `Clc1ccc(-c2cc(-c3ccccn3)on2)c(Cl)c1`, “inactive”. On to `CCCCc1c(-c2ccc(Br)cc2)ncn1CCc1ccccc1OC`, for which the Potency is 7.31 µM (active). For the compound `CN(c1ccccc1)S(=O)(=O)c1ccc(Cl)c(C(=O)OCC(=O)NCc2ccco2)c1`, the Potency result was “inactive”. Take `O=C(COC(=O)/C=C/c1ccc(Cl)cc1)NC1CCS(=O)(=O)C1` (configuration not stated): the Potency entry was “inactive”. For `O=C(Nc1ccccc1Cl)/C(Cl)=C(\Cl)S(=O)c1ccccc1` (configuration not stated), the Potency is 6.51 µM (active).

Consider `CCc1nc2c(OCc3ccc(F)c(F)c3)cccn2c1N(C)C(=O)c1ccco1`, for which the Potency entry is “inactive”. Consider `CN(C)S(=O)(=O)Oc1ccccc1C(=O)Nc1ccccc1Cl`, for which the Potency entry was “inactive”. Consider `O=[N+]([O-])c1cccc(C=NN=Cc2ccccc2O)c1`, for which the Potency result is “inactive”. On to `CCOc1cc(/C=N/NC(=O)c2ccncc2)cc(Br)c1O`, for which the Potency entry was “inactive”. Take `COCCCNC(=O)c1ccc(-c2c(C)noc2C)c2ccoc12`: the Potency result was “inactive”. As for `Oc1ccccc1N1CCN(C(=S)NCc2ccccc2)CC1`, the Potency result is “inactive”. For `Cc1ccc(C)c(NC(=S)NNC(=S)Nc2ccc(C(C)C)cc2)c1`, the Potency was 23.1 µM (active).

For `CCCCN1C(=O)C(CC(=O)NCc2cccs2)CC(C(=O)N2CCCCCC2)=C1C` (configuration not stated), the Potency entry was “inactive”. As for `CCOC(=O)c1c(C)[nH]c(C)c1C(=O)COC(=O)/C=C/c1cccc([N+](=O)[O-])c1`, the Potency entry was “inactive”.

With `COc1cc2c(=O)n(C)c3ccccc3c2cc1OC`, the Potency result was “inactive”.

Regarding `Cn1c(CC(=O)NNC(=O)c2ccccc2F)nc2ccccc21`, the Potency result is “inactive”. Take `N#CCCC(C#N)(c1cccnc1)N1CCOCC1` (configuration not stated): the Potency entry is “inactive”.

Consider `Cn1cnc(S(=O)(=O)N2C[C@@H](O)COC[C@@H]3O[C@H](CC(=O)NC4CCC4)CC[C@H]32)c1`, for which the Potency result is “inactive”. `Cc1ccc(S(=O)(=O)N2CCN(CC(=O)N/N=C/c3cc([N+](=O)[O-])ccc3Cl)CC2)cc1`: the Potency entry was “inactive”. With `COc1ccc(-n2nc3c(N4CCC(C(=O)NCc5ccccc5)CC4)nnc(C)c3c2C)cc1`, the Potency entry was “inactive”. On to `CCn1cc(CN2CCC(C(=O)Nc3cccc(-c4cccc(Cl)c4)c3)CC2)c(C)n1`, for which the Potency was 20.6 µM (active). In the case of `Cc1nc2ccccc2nc(C)c1=NOCc1ccc(Cl)cc1Cl`, the Potency result is “inactive”.

Consider `Cc1nn(-c2ccccc2)c(Cl)c1/C=N/NC(=O)c1nn(C)cc1[N+](=O)[O-]`, for which the Potency result was “inactive”. Under `O=C(Nc1cccc2ccccc12)c1[nH]c(-c2ccccc2)c2c1C(=O)N(C1CC1)C2=O` stands “inactive”. As for `CC(C)(C)C(=O)c1c(N)[nH]c(C(=O)c2ccccc2)c1-c1ccc(F)cc1`, the entry is “inactive”; as for `O=S1(=O)CC(N2CCC(Cc3ccccc3)CC2)CN1Cc1ccccc1` (configuration not stated), “inactive”.

As to `C[C@@H]1CN([C@H](C)CO)C(=O)CCCn2nncc2CO[C@@H]1CN(C)S(=O)(=O)c1cccc(C#N)c1`, the Potency entry was “inactive”. In the case of `COc1ccc(C2CC(c3cccc(OC)c3)=NN2c2ccc(S(N)(=O)=O)cc2)cc1` (configuration not stated), the Potency is 16.4 µM (active). Take `C[C@H]1CN(c2ccc(Br)cc2)C(=O)[C@@H]1CC(=O)Nc1ccc(Br)cc1`: the Potency entry was “inactive”. Under `Cc1cc(Cl)ccc1C(=O)C1CCCN(C(=O)c2ccc3c(c2)OCO3)C1` (configuration not stated) stands “inactive”; under `CC(=O)Nc1ccc(NC(=O)COC(=O)c2ccccc2C(=O)c2ccccc2)cc1`, “inactive”. As for `COc1ccc(-c2cc(C)nc3nc(N)nn23)cc1`, the Potency result is “inactive”.

Take `CNc1cnc(-c2cc(OC)c(OC)c(OC)c2)cn1`: the Potency entry was “inactive”. On to `CCNC(=O)C1(C)CCN(C(=O)c2ccccc2)C1` (configuration not stated), for which the Potency result is “inactive”. Take `Cc1cc(S(=O)(=O)Nc2ccc(C(=O)NCC(c3ccco3)N3CCCC3)cc2)ccc1F` (configuration not stated): the Potency result was “inactive”. Regarding `CSc1ncnc2c1ncn2CCCNCC(C)c1ccccc1` (configuration not stated), the Potency entry is “inactive”. For the compound `Cc1ccc(C(=O)Nc2nc3ccc(Cl)cc3s2)o1`, the Potency result is “inactive”.

With `O=C1C(=O)N(CC2COc3ccccc3O2)c2ccccc21` (configuration not stated), the Potency entry was “inactive”.

Consider `CS(=O)(=O)Nc1ccc(C(=O)N2CCCC2)cc1`, for which the Potency entry was “inactive”. Regarding `COc1ccc(-c2cnc3c(c2)C(=O)N([C@H](C)CO)C[C@@H](C)[C@H](CN(C)Cc2ccccc2)O3)cc1`, the Potency result is “inactive”. Under `O=c1ccc2c(-c3ccccc3S(=O)(=O)O)c3ccc(O)c(O)c3oc-2c1O` stands 14.6 µM (active). Under `Cc1cc(=O)c2ccc(NC(=O)c3ccccc3)cc2[nH]1` stands “inactive”.

Turning to `CC(C)C1Cc2[nH][nH]c(=O)c2C(c2ccc(Cl)cc2)O1` (configuration not stated), the Potency entry was “inactive”. As for `CC1=C(C(=O)N2CCOCC2)CC(CC(=O)NCc2cccc3ccccc23)C(=O)N1CCC1=CCCCC1` (configuration not stated), the Potency entry is “inactive”. For `Cc1cc(NC(=O)/C=C/C(=O)N(c2ccccc2C)C(C(=O)NC2CCCC2)c2ccc(F)cc2)no1` (configuration not stated), the Potency was 10 µM (active). As for `O=C(NCc1ccc(F)cc1)c1cc(C2CCCCN2C(=O)c2cccs2)on1` (configuration not stated), the entry is “inactive”. Take `COc1ccc(C(=O)Nc2ccccc2C(=O)N2CCN(c3ccccc3)CC2)cc1`: the Potency result is “inactive”. Take `CCCC(O)(CCC)C(=O)NN(C(=O)CCl)c1cccc(C)c1`: the Potency is 5.17 µM (active). In the case of `Cc1ccc2nc(/C(C#N)=C\c3ccc(OC(=O)c4cccs4)cc3)[nH]c2c1`, the Potency is 7.94 µM (active).

Turning to `COc1ccc(S(=O)(=O)N2CCC(C(=O)NCCC(=O)Nc3ccccc3OC)CC2)cc1`, the Potency result is “inactive”. In the case of `Cc1onc(-c2ccccc2)c1-c1nnc(COC(=O)c2ccc(N(C)C)cc2)o1`, the Potency result was “inactive”. As to `CCCNC(=O)c1cc(C2CCCN(C(=O)c3ccc4c(c3)CCO4)C2)on1` (configuration not stated), the Potency result was “inactive”. On to `CC[C@@H]1Cc2cc(O)ccc2C2=C1c1ccc(O)cc1C[C@H]2CC`, for which the Potency is 14.6 µM (active).

For the compound `COc1ccc(OC)c(C2C3=C(N=c4s/c(=C\c5cccc(O)c5)c(=O)n42)c2ccccc2CC3)c1` (configuration not stated), the Potency is 20.6 µM (active). Consider `Clc1cccc(N=C2NN=C(c3ccc4c(c3)OCCO4)CS2)c1`, for which the Potency was 7.94 µM (active). Under `CCc1ccc(OC2(C)CCN(CCOc3ccc(C)cc3)C2)cc1` (configuration not stated) stands “inactive”; under `CC(=O)C[C@@H]1OC[C@H](C)N1S(=O)(=O)c1ccc(C)cc1`, “inactive”; under `COc1cc(OC)cc(C2=Cc3ccccc3C(CC(=O)c3ccco3)N2c2ccc(-c3cnc(OC)nc3)cc2)c1` (configuration not stated), “inactive”. With `COc1ccc(-c2[nH][nH]c(=O)c2NC(=O)c2ccc([N+](=O)[O-])cc2)cc1`, the Potency entry was “inactive”. On to `CC1CCCN(S(=O)(=O)c2ccc(C(=O)Nc3nnc(-c4ccncc4)o3)cc2)C1` (configuration not stated), for which the Potency result is “inactive”. As for `COc1ccc(CS(=O)/C(Cl)=C(/Cl)C(=O)Nc2ccc(OC)nc2)cc1` (configuration not stated), the Potency was 18.4 µM (active). Turning to `COc1ccc([C@H]2C[C@@H](n3cc(COC(=O)c4ccccc4)nn3)[C@H](O)CN2C(=O)c2cccs2)cc1`, the Potency result was “inactive”. Take `Cn1c(=O)c2cc(NC(=O)NCCc3cccs3)ccc2n1Cc1cccc(C(F)(F)F)c1`: the Potency result is “inactive”. Under `CCc1nc2ccc(C(=O)Nc3cc(-c4ccccc4)ccc3OC)cn2c1N(CC)CC(=O)N(C)C` stands “inactive”; under `CCN(CC)C(=O)C1=C(C)N(Cc2ccccc2)C(=O)C(CC(=O)NC(c2ccccc2)c2ccccc2)C1` (configuration not stated), “inactive”. Take `CCOc1ccc(C2C(C(=O)NC)=C(C)Nc3nc4ccccc4n32)cc1OC` (configuration not stated): the Potency entry was “inactive”.

In the case of `CC1=C(C(=O)N2CCOCC2)CC(CC(=O)NCCN2CCOCC2)C(=O)N1CCC1=CCCCC1` (configuration not stated), the Potency result is “inactive”. Under `CCCCn1nnnc1C(c1ccccc1)N1CCN(c2ccccc2OC)CC1` (configuration not stated) stands “inactive”; under `COc1ccc(/C=C/C(=O)N2CCCC2)cc1OC`, “inactive”; under `CCOC(=O)N1CCN(S(=O)(=O)c2ccc(OC)cc2)CC1`, “inactive”. With `O=C(NCc1cccnc1)c1ccc2nc([C@@H]3O[C@H](CO)[C@H](O)[C@H](O)[C@H]3O)[nH]c2c1`, the Potency entry was “inactive”. With `O=C(NCCc1ccccc1)c1cccc(NC(=O)c2ccccc2)c1`, the Potency result is “inactive”. Consider `COc1cc(C)c(CN2CCN(C(=O)CCC(=O)c3ccc(C)s3)CC2)cc1OC`, for which the Potency entry was “inactive”. Regarding `CC1Cc2[nH][nH]c(=O)c2C(C2CC2)O1` (configuration not stated), the Potency result is “inactive”. Under `C[C@H]1CN([C@@H](C)CO)C(=O)c2cc(Br)cnc2O[C@H]1CN(C)S(=O)(=O)c1cccs1` stands “inactive”.

In the case of `Clc1cccc(-c2nc(NCC3CCCO3)c3ccccc3n2)c1` (configuration not stated), the Potency entry was “inactive”.

As for `Cc1onc(-c2ccccc2Cl)c1C(=O)OCC(=O)c1ccccc1`, the Potency entry was “inactive”.
